Five compounds from PubChem BioAssay (NCATS) can be followed below.

A short description of assay [1]: Cytometric Cell-Based qHTS for Inhibitors of the mTORC1 Signaling Pathway in MEF (Tsc2-/-, p53-/-) Cells (AID 2660).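 Further: Tsc2 and p53 null MEFs carrying empty vector with compound for 24 h; percent of cells above a phospho-rpS6 to PI ratio cutoff in each well.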 An outline of the steps:
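Cells are plated, treated with compound for 24 hrs at 37 degree Celsius, then fixed, blocked and immunostained for phospho-rpS6 Ser235/236. Propidium iodide counterstain follows. Per-well % positive cells is derived from the PI-normalized phospho-S6 signal.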

Assay [2] can be described thus: High Content Imaging Cell-Based qHTS for Inhibitors of the mTORC1 Signaling Pathway in MEF (Tsc2-/-, p53-/-) Cells (AID 2666).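 Further: percent of cells scored positive for phospho-rpS6 Ser235/236 immunostaining by imaging.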 The settings on record: at 38.3 µM (top of the series). A digest of the protocol:
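Inhibition of rpS6 phosphorylation is measured by immunofluorescence imaging in empty-vector Tsc2-/-, p53-/- mouse embryonic fibroblasts after 24 hrs compound exposure at 37 degree Celsius. Results are reported as % positive cells per well.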

The nature of assay [3]: High Content Imaging Cell-Based qHTS for Inhibitors of the mTORC1 Signaling Pathway in MEF Cells (AID 2667).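 Further: Tsc2-/- p53-/- MEFs stably re-expressing wild-type Tsc2 exposed 24 h.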 An outline of the steps:
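Fixed-cell imaging of phospho-S6 (Ser235/236, Alexa-488) after 24 hrs of compound treatment at 37 degree Celsius. Signal was normalized to Hoechst, and thresholds from the highest and lowest wells split cells into % active versus % non-active.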

Assay [4] in a line: Cytometry Cell-Based qHTS for Inhibitors of the mTORC1 Signaling Pathway in MEF cells (AID 2668).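 Further: Tsc2-/- p53-/- mouse embryonic fibroblasts stably re-expressing wild-type Tsc2; percent cells positive for phospho-rpS6 Ser235/236 relative to propidium iodide stain.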 A digest of the protocol: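 In MEFs grown in DMEM + 10% FBS, a 24 hrs compound exposure preceded imaging of phospho-rpS6 Ser235/236 by laser-scanning cytometry.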
Assay [5] concerns the target Ubiquitin carboxyl-terminal hydrolase 2 (Homo sapiens) (UniProt O75604). The experiment in a line: qHTS Validation Assay for Inhibitors of Ubiquitin-specific Protease USP2a Using CHOP2 as the Reporter (AID 463106). An outline of the steps: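 Inhibition is expressed relative to NEM as the full-inhibition control, with concentration-response curves classed by fit quality, magnitude and activity. Enzyme (USP2 core, 10nM) meets 25nM Ub-CHOP2 after compound preincubation; readings are taken at 60min.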

Assay [6] has as its target DNA polymerase III PolC-type (Bacillus subtilis (strain 168)) (UniProt P13267). Kind of assay: qHTS Validation Assay for the Inhibitors of DNA Replication in Gram-Positive Bacteria (AID 485295).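 Further: reconstituted holoenzyme with PolC plus beta clamp SSB and primase; PicoGreen fluorescence of double-stranded DNA made on primed circular M13 template.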 A digest of the protocol: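 Inhibition of DNA synthesis by the reconstituted PolC holoenzyme, monitored through PicoGreen staining of dsDNA formed from ssM13Gori, dNTPs and NTPs, with compound preincubation and room-temperature reaction.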

The target in assay [7] is Tumor susceptibility gene 101 protein (Homo sapiens) (UniProt Q99816). Kind of assay: qHTS Validation Assay for Iinhibitors of HIV-1 Budding by Blocking the Interaction of PTAP/TSG101 (AID 485342; calls by dose curve). An outline of the steps: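 Compound wells held the Tsg101 binding domain (10 uM) and a FITC-conjugated PTAP peptide (50 nM) in buffer at pH 7.5 containing 0.15 M NaCl and 0.01% Tween 20; polarization was recorded after 20 min, r.t.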
Tumor susceptibility gene 101 protein (Homo sapiens), sequence (Q99816 whole entry, looked up, the tested form may be a part): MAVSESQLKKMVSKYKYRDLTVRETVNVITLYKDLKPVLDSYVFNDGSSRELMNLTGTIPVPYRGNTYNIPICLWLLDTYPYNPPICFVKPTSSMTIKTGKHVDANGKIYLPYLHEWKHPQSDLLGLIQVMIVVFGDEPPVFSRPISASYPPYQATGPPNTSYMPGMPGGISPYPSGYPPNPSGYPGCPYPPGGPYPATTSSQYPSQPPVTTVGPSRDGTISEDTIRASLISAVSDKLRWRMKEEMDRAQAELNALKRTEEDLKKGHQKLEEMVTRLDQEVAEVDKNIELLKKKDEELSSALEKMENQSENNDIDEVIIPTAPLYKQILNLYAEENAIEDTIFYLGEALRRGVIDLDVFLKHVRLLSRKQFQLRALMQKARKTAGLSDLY

The nature of assay [8]: qHTS Validation Assay to Find Inhibitors of Chronic Active B-Cell Receptor Signaling (AID 485345; active means well fitted curve in the direction sought with a large enough effect in the main read-out, with a control signal flat, not every such curve was filed as active). An outline of the steps: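 TMD8 ABC-DLBCL cells with dox-inducible green luciferase–IκBα fusion and red native luciferase; compounds 46 uM–3 nM, 4 h at 37C with doxycycline in 0.5% FBS IMDM. Green/red ratio normalized to basal and 10 uM MG-132.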
Assay [9] deals with Thioredoxin reductase 1, cytoplasmic (Rattus norvegicus) (UniProt O89049). The experiment in a line: qHTS Assay for Substrates of Mammalian Selenoprotein Thioredoxin Reductase 1 (TrxR1) (AID 488772).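 Further: a drop in NADPH fluorescence below the no-compound background marks a TrxR1 substrate.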 A digest of the protocol: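 In this dual-purpose format, potential substrates are identified from the first fluorescence read after selenite addition, not from the 8-minute delta. Rat enzyme is preincubated with NADPH and then with compound at ~22 deg C.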
Thioredoxin reductase 1, cytoplasmic (Rattus norvegicus), sequence (O89049 whole entry, looked up): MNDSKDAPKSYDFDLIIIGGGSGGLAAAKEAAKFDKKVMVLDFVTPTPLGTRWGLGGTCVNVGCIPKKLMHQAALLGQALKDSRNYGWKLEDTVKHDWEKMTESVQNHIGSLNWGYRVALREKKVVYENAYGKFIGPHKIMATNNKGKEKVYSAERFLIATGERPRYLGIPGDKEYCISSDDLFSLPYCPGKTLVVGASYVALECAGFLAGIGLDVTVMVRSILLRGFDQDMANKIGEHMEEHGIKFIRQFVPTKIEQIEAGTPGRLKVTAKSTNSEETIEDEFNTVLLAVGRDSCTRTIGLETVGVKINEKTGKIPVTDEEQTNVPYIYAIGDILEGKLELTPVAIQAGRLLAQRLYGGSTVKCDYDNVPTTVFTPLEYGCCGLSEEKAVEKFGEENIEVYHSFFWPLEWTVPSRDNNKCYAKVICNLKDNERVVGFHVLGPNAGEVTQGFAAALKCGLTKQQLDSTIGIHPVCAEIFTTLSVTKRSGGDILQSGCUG

Assay [10] shares this target. The experiment in a line: qHTS Assay for Inhibitors of Mammalian Selenoprotein Thioredoxin Reductase 1 (TrxR1) (AID 488773).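 Further: drop in NADPH fluorescence over an 8 min run after selenite addition; nearly all actives have a fitted effect of over 40% in size.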 An outline of the steps: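 Inhibition is scored from the loss of NADPH fluorescence between first and last reads of an 8-min kinetic run. Selenite (400 uM) was the substrate, added after 15 min compound preincubation at room temperature.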
The target in assay [11] is Flap endonuclease 1 (Homo sapiens) (UniProt P39748). The experiment in a line: qHTS Validation Assay for the Inhibitors of Human Flap endonuclease 1 (FEN1) (AID 488816). A digest of the protocol: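 Steps: add FEN1 (10 nM reagent) or buffer only; pin compounds; hold 15 min at room temperature; start with substrate, 50 nM final; read at 0 and 15 min; correct, normalize and fit a four-parameter Hill curve.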
Flap endonuclease 1 (Homo sapiens), sequence (P39748 whole entry, looked up): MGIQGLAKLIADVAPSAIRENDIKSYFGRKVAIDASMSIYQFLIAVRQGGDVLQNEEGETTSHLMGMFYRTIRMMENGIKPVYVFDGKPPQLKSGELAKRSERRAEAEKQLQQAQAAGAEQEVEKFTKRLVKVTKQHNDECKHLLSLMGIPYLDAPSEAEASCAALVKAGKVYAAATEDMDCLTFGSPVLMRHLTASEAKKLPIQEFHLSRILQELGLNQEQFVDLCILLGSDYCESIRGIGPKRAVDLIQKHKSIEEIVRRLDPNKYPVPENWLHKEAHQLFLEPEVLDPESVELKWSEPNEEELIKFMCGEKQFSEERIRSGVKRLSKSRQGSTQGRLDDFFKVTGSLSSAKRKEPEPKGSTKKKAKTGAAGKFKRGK

Assay [12] has as its target M-phase phosphoprotein 8 (Homo sapiens) (UniProt Q99549). Kind of assay: qHTS Validation Assay for Inhibitors for MPP8 Chromodomain Interactions with Methylated Histone Tails (AID 488949). Further: nearly all actives have a fitted effect of over 55% in size. Further: potency means the concentration at half of the fitted maximal effect. An outline of the steps:
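Chemiluminescent proximity assay: histidine-tag capture via nickel acceptor beads, biotin peptide via streptavidin donor beads. Protein and peptide each at 50 nM, pH 7.4, with 30 min incubations at room temperature for complex formation, compound exposure and bead binding.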

Assay [13] addresses Chromobox protein homolog 1 (Homo sapiens) (UniProt P83916). Kind of assay: qHTS Validation Assay for Inhibitors of HP1-beta Chromodomain Interactions with Methylated Histone Tails (AID 488953).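 Further: loss of AlphaScreen luminescence from HP1-beta binding biotinylated H3K9me3 peptide; nearly all actives have a fitted effect of over 50% in size.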 An outline of the steps: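 Compounds pinned into a preassembled complex of HP1-beta and trimethyl-K9 histone H3(1-18) biotin peptide (50 nM each; PBS pH 7.4, 0.01% Tween-20). After 30 min, bead-based AlphaScreen detection followed.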

Assay [14] deals with Beta-2 adrenergic receptor (Homo sapiens) (UniProt P07550). The experiment in a line: qHTS validation assay of beta-arrestin-biased ligands of beta2-adrenergic receptor (AID 485366). A digest of the protocol:
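Compound series up to 46 microM applied to beta2-AR/beta-arrestin Tango cells, 18 hr, 37 degrees C, 5% CO2. Read-out: tTA-driven luciferase luminescence, converted to %Activity; concentration-response curves assigned curve classes.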

Assay [15] addresses ATP-dependent 6-phosphofructokinase (Trypanosoma brucei brucei) (UniProt O15648). Kind of assay: qHTS Validation Assay to Find Inhibitors of T. brucei phosphofructokinase (AID 485368). The settings on record: T. brucei PFK enzyme assay, qHTS 7-point titration; at 57.5 µM (top of the series). An outline of the steps: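 qHTS format, up to 57 uM. PFK 1.25 nM; F6P 0.5 mM; ATP 0.1 mM; 5 mM MgCl2, 0.01% Tween20, 0.1% BSA; 0.1 M TEA pH 8.0; 45 min RT; ADP-Glo readout; no-enzyme control = full inhibition.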

Assay [16] has as its target ATP-dependent DNA helicase Q1 (Homo sapiens) (UniProt P46063). The experiment in a line: qHTS Validation Assay for Inhibitors of RecQ-Like Dna Helicase 1 (RECQ1) (AID 2353). An outline of the steps:
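RECQ1T1 50 nM; forked duplex (20 bp + 30-nt ss tails) 200 nM, ATP 2 mM final; pH 8.0, 2 mM MgCl2, 2.5 ug/ml poly(dI-dC); 15 min compound preincubation; discontinuous kinetic read over 2 h at RT.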

Assay [17] addresses RecQ-like DNA helicase BLM (Homo sapiens) (UniProt P54132). Kind of assay: qHTS Validation Assay for Inhibitors of Bloom's syndrome helicase (BLM) (AID 2364). A digest of the protocol:
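BLM 50 nM in 25 mM Tris-HCl pH 8.0, 5 mM NaCl, 2 mM MgCl2, 1 mM DTT, 0.01% Tween-20, 2.5 ug/ml poly(dI-dC); 15 min cpd preinc, RT. Start: 200 nM forked DNA + 2 mM ATP (final). TAMRA read, 2 reads 2 h apart.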

Assay [18] in a line: Validation screen for small molecules that induce DNA re-replication in MCF 10A normal breast cells (AID 463097). Further: nearly all actives have a fitted effect of over 60% in size. An outline of the steps:
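Following 48 hr compound incubation (37 C, 5% CO2), MCF 10A cells receive Hoechst for 40 min at 37 C. Nuclei are then scanned (excitation 405 nm, emission 500-530 nm) for total fluorescence intensity.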

Assay [19] in a line: Quantitative high throughput screen for delayed death inhibitors of the malarial parasite plastid, 48 hour incubation (AID 488752). Further: nearly all actives have a fitted effect of over 65% in size. An outline of the steps: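 Cultures: infected erythrocytes at final 2% hematocrit and 0.1% parasitemia in Albumax-supplemented RPMI. Parasites express integrated firefly luciferase. Incubation with compound lasts 48 h before luminescent detection of remaining reporter activity.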

Assay [20] is described as follows: Quantitative high throughput screen for delayed death inhibitors of the malarial parasite plastid, 96 hour incubation (AID 488745). Further: nearly all actives have a fitted effect of over 70% in size. A digest of the protocol: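 Two-generation (96 h) exposure of luciferase-reporter P. falciparum in erythrocytes, 2% hematocrit, 0.1% parasitemia final, 37 C, 5% CO2, RPMI 1640 with 0.5% Albumax. Growth inhibition scored by reduced luminescence.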

Results filed as inconclusive are left out. Activity calls are given as the source filed them. Unless noted, the call rests on the fitted dose curve; in most records, active means well fitted curve in the direction sought with a large enough effect; inconclusive means small, poorly fitted or top-dose-only effect, or another doubt; inactive means no such curve, though single readings can be large; an effect the other way counts as inactive or inconclusive.

Beta-2 adrenergic receptor (Homo sapiens), sequence (P07550 whole entry, looked up): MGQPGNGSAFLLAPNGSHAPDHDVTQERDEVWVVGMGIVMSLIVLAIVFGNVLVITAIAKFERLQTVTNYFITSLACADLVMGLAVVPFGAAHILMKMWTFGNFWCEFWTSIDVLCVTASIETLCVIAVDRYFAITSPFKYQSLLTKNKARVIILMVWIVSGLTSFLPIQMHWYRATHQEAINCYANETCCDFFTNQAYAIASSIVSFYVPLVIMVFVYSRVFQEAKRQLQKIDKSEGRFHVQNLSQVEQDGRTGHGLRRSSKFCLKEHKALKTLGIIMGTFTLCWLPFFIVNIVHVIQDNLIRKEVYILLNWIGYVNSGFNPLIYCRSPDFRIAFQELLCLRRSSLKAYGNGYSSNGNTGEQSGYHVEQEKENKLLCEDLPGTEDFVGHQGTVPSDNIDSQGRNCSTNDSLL
Ubiquitin carboxyl-terminal hydrolase 2 (Homo sapiens), sequence (O75604 whole entry, looked up): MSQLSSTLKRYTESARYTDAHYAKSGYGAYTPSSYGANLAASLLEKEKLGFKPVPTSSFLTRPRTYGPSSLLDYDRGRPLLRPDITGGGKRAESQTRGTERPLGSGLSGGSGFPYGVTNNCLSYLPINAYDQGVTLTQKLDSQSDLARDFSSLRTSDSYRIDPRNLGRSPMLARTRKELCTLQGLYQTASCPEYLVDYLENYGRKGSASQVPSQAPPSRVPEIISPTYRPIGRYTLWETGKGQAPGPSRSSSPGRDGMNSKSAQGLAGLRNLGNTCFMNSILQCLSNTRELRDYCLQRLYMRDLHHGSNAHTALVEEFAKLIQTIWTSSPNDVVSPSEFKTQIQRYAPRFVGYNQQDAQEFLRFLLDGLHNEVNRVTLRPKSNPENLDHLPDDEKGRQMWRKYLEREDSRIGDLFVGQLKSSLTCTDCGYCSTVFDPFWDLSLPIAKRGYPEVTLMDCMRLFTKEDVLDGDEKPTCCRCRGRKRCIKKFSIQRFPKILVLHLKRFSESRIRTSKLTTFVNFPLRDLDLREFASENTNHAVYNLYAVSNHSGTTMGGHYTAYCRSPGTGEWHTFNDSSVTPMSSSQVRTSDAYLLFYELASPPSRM
Chromobox protein homolog 1 (Homo sapiens), sequence (P83916 whole entry, looked up): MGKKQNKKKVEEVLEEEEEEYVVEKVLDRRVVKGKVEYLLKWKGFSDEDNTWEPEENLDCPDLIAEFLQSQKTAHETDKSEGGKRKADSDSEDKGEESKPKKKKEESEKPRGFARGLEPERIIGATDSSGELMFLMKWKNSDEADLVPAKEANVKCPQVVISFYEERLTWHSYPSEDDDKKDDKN
DNA polymerase III PolC-type (Bacillus subtilis (strain 168)), sequence (P13267 whole entry, looked up): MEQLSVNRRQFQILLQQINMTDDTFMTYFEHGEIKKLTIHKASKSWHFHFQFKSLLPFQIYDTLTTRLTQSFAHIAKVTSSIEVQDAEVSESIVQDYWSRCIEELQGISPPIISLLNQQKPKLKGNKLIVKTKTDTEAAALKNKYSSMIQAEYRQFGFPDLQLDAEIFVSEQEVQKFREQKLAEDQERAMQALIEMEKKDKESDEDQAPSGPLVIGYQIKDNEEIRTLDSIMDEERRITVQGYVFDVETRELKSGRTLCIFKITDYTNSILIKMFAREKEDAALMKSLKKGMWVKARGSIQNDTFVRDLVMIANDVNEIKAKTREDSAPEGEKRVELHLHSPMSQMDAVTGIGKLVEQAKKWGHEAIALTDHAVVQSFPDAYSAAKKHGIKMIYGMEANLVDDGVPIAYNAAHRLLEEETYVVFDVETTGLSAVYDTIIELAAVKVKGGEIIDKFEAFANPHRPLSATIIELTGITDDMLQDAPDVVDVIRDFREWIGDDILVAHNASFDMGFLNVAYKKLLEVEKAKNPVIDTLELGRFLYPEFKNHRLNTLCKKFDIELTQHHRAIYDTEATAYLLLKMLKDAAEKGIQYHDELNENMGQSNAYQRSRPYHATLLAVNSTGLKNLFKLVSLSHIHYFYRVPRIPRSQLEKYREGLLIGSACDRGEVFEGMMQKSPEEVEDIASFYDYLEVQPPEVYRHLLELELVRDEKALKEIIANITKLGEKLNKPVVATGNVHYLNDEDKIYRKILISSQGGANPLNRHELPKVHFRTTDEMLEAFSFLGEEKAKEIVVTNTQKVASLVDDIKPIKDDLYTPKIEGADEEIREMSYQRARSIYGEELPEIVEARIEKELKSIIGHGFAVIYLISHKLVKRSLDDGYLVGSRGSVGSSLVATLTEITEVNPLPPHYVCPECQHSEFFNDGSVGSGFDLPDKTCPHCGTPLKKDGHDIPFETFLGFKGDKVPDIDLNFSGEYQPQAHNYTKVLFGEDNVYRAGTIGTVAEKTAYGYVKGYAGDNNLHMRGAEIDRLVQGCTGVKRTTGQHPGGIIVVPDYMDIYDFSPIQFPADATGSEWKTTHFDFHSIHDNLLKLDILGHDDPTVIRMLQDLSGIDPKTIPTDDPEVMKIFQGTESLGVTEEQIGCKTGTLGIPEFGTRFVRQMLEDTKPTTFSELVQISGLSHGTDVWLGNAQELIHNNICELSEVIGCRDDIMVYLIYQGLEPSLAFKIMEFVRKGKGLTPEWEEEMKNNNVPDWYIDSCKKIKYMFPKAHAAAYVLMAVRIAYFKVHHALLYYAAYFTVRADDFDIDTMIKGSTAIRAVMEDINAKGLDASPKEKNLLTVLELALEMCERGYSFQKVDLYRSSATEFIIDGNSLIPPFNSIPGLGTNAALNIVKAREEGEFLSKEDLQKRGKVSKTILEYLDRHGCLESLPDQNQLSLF
M-phase phosphoprotein 8 (Homo sapiens), sequence (Q99549 whole entry, looked up): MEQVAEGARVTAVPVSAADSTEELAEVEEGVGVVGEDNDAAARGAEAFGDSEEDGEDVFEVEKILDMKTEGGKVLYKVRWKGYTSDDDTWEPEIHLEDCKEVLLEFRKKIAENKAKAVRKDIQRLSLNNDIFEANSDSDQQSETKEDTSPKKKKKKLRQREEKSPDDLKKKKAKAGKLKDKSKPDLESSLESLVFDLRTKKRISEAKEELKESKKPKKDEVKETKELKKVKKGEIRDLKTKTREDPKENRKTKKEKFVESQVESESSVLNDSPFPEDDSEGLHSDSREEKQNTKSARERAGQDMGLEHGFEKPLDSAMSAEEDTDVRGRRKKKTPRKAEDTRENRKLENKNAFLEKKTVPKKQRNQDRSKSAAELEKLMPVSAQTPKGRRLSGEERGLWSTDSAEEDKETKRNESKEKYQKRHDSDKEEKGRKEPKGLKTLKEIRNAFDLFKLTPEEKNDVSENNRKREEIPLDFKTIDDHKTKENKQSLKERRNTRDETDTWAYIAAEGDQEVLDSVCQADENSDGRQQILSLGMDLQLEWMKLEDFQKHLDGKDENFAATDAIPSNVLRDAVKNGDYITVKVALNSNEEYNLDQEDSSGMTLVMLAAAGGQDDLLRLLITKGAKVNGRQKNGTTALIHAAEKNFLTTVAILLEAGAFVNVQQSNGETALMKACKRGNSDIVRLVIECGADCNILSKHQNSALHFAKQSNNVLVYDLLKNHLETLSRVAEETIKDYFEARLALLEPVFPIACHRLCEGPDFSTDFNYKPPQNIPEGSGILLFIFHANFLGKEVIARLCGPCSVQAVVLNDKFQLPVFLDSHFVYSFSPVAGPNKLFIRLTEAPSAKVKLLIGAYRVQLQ

In the case of `CC(C)(C)NC[C@H](O)COc1nsnc1N1CCOCC1`, the compound was called inactive in assay [1], in assay [2], in assay [3], in assay [4], in assay [5] and in assay [6]. The outcome in assay [7], in assay [8], in assay [9], in assay [10], in assay [11] and in assay [13] was inactive. Moreover, in [12], the Potency entry is “inactive”.

On to `CCOC(=O)[C@H](CCc1ccccc1)N[C@@H](C)C(=O)N1[C@H](C(=O)O)C[C@H]2CCCC[C@@H]21`, for which the call in assay [1], in [2], in assay [3], in assay [4], in assay [5] and in [6] was inactive. Moreover, the call in assay [7], in assay [8], in assay [14], in assay [15], in assay [9] and in assay [10] was inactive. Besides, the result in assay [11] and in assay [13] was inactive. Further, the Potency result in assay [12] was “inactive”.

`NC(N)=NCc1cccc(I)c1`: the compound was classed as inactive in [16], in [17], in [1], in [2], in [3] and in assay [4]. For the same compound, the compound was classed as inactive in [18], in assay [5], in assay [6], in assay [7], in assay [14] and in assay [19]. Also, the compound was classed as inactive in assay [9], in assay [10], in assay [11] and in assay [13]. Also, the Potency result in assay [12] was “inactive”.

`CN=C(N)NCCC[C@H](N)C(=O)O`: the outcome in assay [1], in assay [2], in assay [3], in assay [4], in assay [5] and in assay [6] was inactive. For the same compound, the result in assay [7], in [8], in assay [14], in assay [15], in assay [9] and in [10] was inactive. Further, the compound was called inactive in [11] and in assay [13]. Further, the Potency entry in assay [12] was “inactive”.

Take `CC(=O)OCC1=C(C(=O)O)N2C(=O)[C@@H](NC(=O)CSc3ccncc3)[C@H]2SC1`: the result in [17], in assay [18], in assay [20] and in assay [19] was inactive. Further, in assay [12], the Potency was 31.6 µM (active).
